Laboratory results from PubChem BioAssay (NCI).
Compounds without any hit were thinned out: in the full panel of roughly 83,000, 20% have a hit.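 Note: values are percent growth. 100 is the growth of untreated cells, values between 100 and 0 indicate rising inhibition; between -100 and 0 indicates cell death.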 Unmarked numbers belong to inactive results. The source made the active and inactive calls. Rule for the calls: active = growth percent below 10; inactive = the rest.

What was measured:
Experiment in all cases: NCI-60 one-dose screen, 48 h (100 = growth as untreated, 0 = no growth, -100 = all killed)
Conditions in all cases: 10 µM
HCT-15 colon = tested on: HCT-15 colon
HT29 colon = tested on: HT29 colon
SNB-75 CNS = tested on: SNB-75 CNS
U251 CNS = tested on: U251 CNS
PC-3 prostate = tested on: PC-3 prostate
SK-MEL-5 melanoma = tested on: SK-MEL-5 melanoma
UACC-62 melanoma = tested on: UACC-62 melanoma
LOX IMVI melanoma = tested on: LOX IMVI melanoma
SK-MEL-28 melanoma = tested on: SK-MEL-28 melanoma
SK-MEL-2 melanoma = tested on: SK-MEL-2 melanoma
EKVX NSCLC = tested on: EKVX NSCLC
SN12C renal = tested on: SN12C renal
UO-31 renal = tested on: UO-31 renal
TK-10 renal = tested on: TK-10 renal
ACHN renal = tested on: ACHN renal
CAKI-1 renal = tested on: CAKI-1 renal
A498 renal = tested on: A498 renal
CCRF-CEM leukemia = tested on: CCRF-CEM leukemia
MOLT-4 leukemia = tested on: MOLT-4 leukemia
SNB-19 CNS = tested on: SNB-19 CNS

SMILES	growth (HCT-15 colon)	growth (HT29 colon)	growth (SNB-75 CNS)	growth (U251 CNS)	growth (PC-3 prostate)	growth (SK-MEL-5 melanoma)	growth (UACC-62 melanoma)	growth (LOX IMVI melanoma)	growth (SK-MEL-28 melanoma)	growth (SK-MEL-2 melanoma)	growth (EKVX NSCLC)	growth (SN12C renal)	growth (UO-31 renal)	growth (TK-10 renal)	growth (ACHN renal)	growth (CAKI-1 renal)	growth (A498 renal)	growth (CCRF-CEM leukemia)	growth (MOLT-4 leukemia)	growth (SNB-19 CNS)
O=C(NO)c1ccc(CNC(=O)[C@H]2Cc3c([nH]c4ccccc34)[C@H](c3ccccc3)N2)cc1	72.4%	20.2%	52.3%	13.4%	33.3%	8.18% (active)	-24.5% (active)	19.6%	6.06% (active)	9.61% (active)	44.8%	46.7%	46.3%	30.9%	70.8%	78.3%	23.2%	22.2%	12.7%	–
O=C(CS(=O)(=O)c1oc(-c2ccc(Cl)cc2)nc1S(=O)(=O)c1ccccc1)N1CCCC1	-89.3% (active)	-40.6% (active)	–	37.5%	78.8%	84.2%	47.5%	-100% (active)	-100% (active)	82.8%	74.9%	-26.2% (active)	-100% (active)	-94.5% (active)	-100% (active)	-98.7% (active)	110%	-45% (active)	–	80.9%
Brc1ccc(/C=C/c2n(Cc3ccc4ccccc4c3)c3ccccc3[n+]2Cc2ccc3ccccc3c2)cc1	7.22% (active)	-87% (active)	-84.3% (active)	-88.9% (active)	-79.1% (active)	-99.2% (active)	-81.9% (active)	–	-93.1% (active)	-88.9% (active)	-81.6% (active)	-58.9% (active)	44.6%	-63.2% (active)	-31.6% (active)	-29.9% (active)	54.9%	-14.2% (active)	-7.46% (active)	–
COc1nccnc1NS(=O)(=O)c1ccc(NC2=C(Cl)C(=O)c3nc(C)ccc3C2=O)cc1	93.7%	120%	111%	–	80.2%	100%	101%	71.7%	121%	113%	–	99.1%	74.5%	132%	109%	88.7%	94%	97%	94.8%	–
[2H]C([2H])([2H])Oc1ccc2ncc(C#Cc3cncc(C(=O)Nc4ccc(CN5CCN(C)CC5)c(C(F)(F)F)c4)c3)n2n1	-87.7% (active)	-52.8% (active)	-66.4% (active)	-31.4% (active)	-61.6% (active)	-96.1% (active)	-77.5% (active)	-68.4% (active)	-83.8% (active)	–	-60% (active)	-78.2% (active)	-85.2% (active)	-53.4% (active)	-88.9% (active)	-78.7% (active)	-50.6% (active)	0.607% (active)	-13.6% (active)	–
O=C(Nc1ccc(OCc2ccccc2)cc1)Nc1ccc(Cl)c(C(F)(F)F)c1	9.69% (active)	6.91% (active)	–	-10.2% (active)	-0.967% (active)	-96.6% (active)	14.1%	-25.1% (active)	14.3%	-40.2% (active)	5.04% (active)	2.86% (active)	-1.46% (active)	21%	0.776% (active)	3.68% (active)	-15.1% (active)	-23.4% (active)	–	8.37% (active)
O=C(Nc1nc2ccc([N+](=O)[O-])cc2s1)Nc1cc(Cl)ccc1I	-58.2% (active)	-42.2% (active)	-42% (active)	-23.5% (active)	-14.7% (active)	-94.3% (active)	-54.1% (active)	-82.4% (active)	-52.7% (active)	-62.1% (active)	-23.7% (active)	-16.8% (active)	-18.3% (active)	-4.54% (active)	-3.53% (active)	-24.7% (active)	–	-36.8% (active)	-44.6% (active)	–
CCOC(=O)CNC(=O)CN(Cc1ccccc1)C(=O)[C@@]1(C)CCC[C@]2(C)[C@H]3CC4C(C(C)C)=C[C@]3(CC[C@H]21)[C@@H]1C(=O)CCC(=O)[C@H]41	17.6%	41.1%	86.2%	63.8%	35.3%	68.6%	38.9%	-75.1% (active)	62.7%	47.4%	66.2%	50%	47.9%	98.1%	52.9%	81.3%	120%	16.4%	15.8%	–
C=C(c1ccc(OC)c(N)c1)c1cc(C)nc2ccccc12	3.55% (active)	-20.8% (active)	21.4%	7.35% (active)	31.2%	-55% (active)	24.1%	10.3%	62.4%	-23.7% (active)	21.5%	6.5% (active)	21.4%	78.1%	24.5%	27.1%	118%	5.19% (active)	12.5%	–
Cc1ccc(C(=O)Nc2ccc(-n3c(C)nc4c(cnn4-c4ccccc4)c3=O)cc2)cc1	75.3%	71.2%	82.8%	90%	71.6%	7.05% (active)	60.8%	67.2%	80.7%	78.3%	30.5%	73.3%	–	82.3%	61.8%	72.4%	87.3%	46.3%	34.3%	–
COc1ccc2[nH]cc(/C=N/Nc3cccc(Cl)n3)c2c1	29.6%	60.6%	61.8%	57.5%	35%	64%	61.8%	28.8%	96.4%	–	–	38.7%	33.5%	–	47.8%	46.7%	120%	9.72% (active)	14.8%	–
O=C(c1ccc(Cl)cc1)C1[C@H](c2ccc(Br)cc2)[C@@H](c2ccccc2)NC12C(=O)Nc1ccc(Br)cc12 (some centres not stated)	-91.6% (active)	-54.5% (active)	0.834% (active)	-79.9% (active)	-23.5% (active)	-60.3% (active)	-83.9% (active)	-100% (active)	-93.8% (active)	-93.4% (active)	-61.1% (active)	-97.1% (active)	-75.7% (active)	-78.7% (active)	-39.6% (active)	-93.9% (active)	-17.1% (active)	-7.91% (active)	-33% (active)	–
C/C(=C\c1ccc(O)cc1O)c1ccc2ccc(O)cc2[o+]1	12.3%	93.1%	98.1%	23.5%	62.7%	76.3%	59.5%	2.95% (active)	62.3%	91.1%	68.1%	44.9%	50.7%	116%	45%	58.5%	–	55.8%	29.3%	–
COc1cnc2c(c1)C(=O)c1c-2n(CCCNC(C)C)c(=O)c2cc(OC)c(OC)cc12	34.6%	10.5%	70.7%	30.4%	48.7%	47.7%	18.7%	-88.2% (active)	94%	107%	92.6%	25%	29.5%	87.6%	3.23% (active)	15.2%	105%	16.2%	16.5%	–
O=c1[nH]c2ccccc2cc1CSc1ccc(Nc2nccc(-c3ccc4c(c3)OCO4)n2)cc1	84.1%	74.3%	105%	75.8%	88.9%	94.5%	96.2%	58.7%	105%	–	94.2%	96%	95.6%	89.4%	94.7%	98%	121%	98.4%	102%	–
